About 79,000 compounds went through this panel and 15% of them were active in at least one assay; those are over-represented in the sample as a whole. Cut-off read from the data, not from the text of the source: active = growth inhibition above about 70%; inactive = the rest.
Legend:
[1] = NCI Yeast Anticancer Drug Screen. Data for the rad50 strain (AID 155);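 note: 0% = growth of vehicle-only cultures of the same strain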; details: S. cerevisiae rad50 strain growth inhibition, active compounds read high; at 50.0 µM unless noted
In short: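 DNA repair mutant yeast, compound exposure, growth read-out; inhibition is taken relative to vehicle.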

[2] = NCI Yeast Anticancer Drug Screen. Data for the mec2-1 strain (AID 157); details: S. cerevisiae mec2-1 strain, active compounds read high; at 50.0 µM unless noted
In short: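 Strain: mec2-1 (DNA repair/cell cycle alteration). Compound exposure, then growth measured; inhibition expressed relative to vehicle.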

[3] = NCI Yeast Anticancer Drug Screen. Data for the sgs1 mgt1 strain (AID 161);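 note: 0% = growth of cultures given vehicle only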; details: S. cerevisiae sgs1 mgt1 strain, active compounds read high; at 50.0 µM unless noted
In short: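 Mutant yeast exposed to compound; growth scored against vehicle-only wells.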

[4] = NCI Yeast Anticancer Drug Screen. Data for the cln2 rad14 strain (AID 165);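 note: 0% = growth equal to vehicle treated cultures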; details: S. cerevisiae cln2 rad14 strain, active compounds read high; at 50.0 µM unless noted
In short: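 Compounds are applied to the cln2 rad14 yeast strain, and growth is then compared with that of vehicle-treated cultures to give inhibition.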

[5] = NCI Yeast Anticancer Drug Screen. Data for the bub3 strain (AID 167); details: S. cerevisiae bub3 mutant strain, active compounds read high; at 50.0 µM unless noted
In short: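 In this screen, a yeast mutant lacking normal mitotic checkpoint function is challenged with compound. Relative growth versus vehicle gives the inhibition value.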

[6] = NCI Yeast Anticancer Drug Screen. Data for the mlh1 rad18 strain (AID 175); details: S. cerevisiae mlh1 rad18 strain growth inhibition, active compounds read high; at 50.0 µM unless noted
In short: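 Read-out is yeast growth inhibition, calculated against vehicle-only controls. The compound was applied to a strain engineered with DNA damage repair alterations.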

Measured: growth inhibition

COc1cccc2cc3c(cc12)C(=O)C(C)=C(C)C3=O
inactive: [1] -1.65% | [2] -3.6% | [3] -3.45% | [4] -9.25% | [5] 6.8% | [6] 2.55%

COc1cccc(C)c1NC(=O)NCCCl
inactive: [1] 17.6% | [2] 1.05% | [3] 13.2% | [4] -25.2% | [5] 12.1% | [6] 5.05%

COC(=O)c1nnn(-c2ccc(Cl)cc2C)c1C(=O)c1ccc(OC)cc1
inactive: [1] -33.4% | [2] 0.95% | [3] -11.8% | [4] -2.45% | [5] -9.1% | [6] -20.2%

N#Cc1c(-c2ccccc2)c(-c2ccccc2)nn(CCO)c1=O
inactive: [1] 7.35% | [2] 10.8% | [3] 20.9% | [4] -21.8% | [5] 6.4% | [6] 46%

COc1ccc(/C=N\NC(=O)c2cnccn2)cc1
inactive: [1] 9.15% | [2] 10.8% | [3] 5.35% | [4] 1.4% | [5] 15.7% | [6] 11.1%

COC(=O)CCC(=O)Nc1cc(C)ccc1C
inactive: [1] -6.3% | [2] -19.9% | [3] -7.6% | [4] 4.5% | [5] -2.25% | [6] -12.2%

COC(=O)[C@H]1C2CC[C@@H]3C45C[C@@H](c6ccoc6)O[C@@H]4O[C@@H](O2)C31CCC5C (some centres not stated)
inactive: [1] 14.5% | [2] -18.4% | [3] 6.35% | [4] 5% | [5] -30.1% | [6] 14.9%

Oc1ccc(/C=C\c2cnccn2)cc1
inactive: [1] 27.6% | [2] 7.3% | [3] 0.45% | [4] 5.55% | [5] 30.8% | [6] 7.6%

CCOC(OCC)N1C(=O)C2(C(OCC)OCC)CC3C(OC(=O)N3N)c3cccc1c32 (configuration not stated)
inactive: [1] -16.4% | [2] 4.15% | [3] -7.45% | [4] -8.95% | [5] -4.75% | [6] -4.4%

CCOC(=O)/C(C)=C\C=C(\C)CCC=C(C)C
inactive: [1] -8.8% | [2] -19.1% | [3] -2.45% | [4] -28.3% | [5] -15.2% | [6] 15.4%

COC(=O)NC1C(OC(C)=O)C(OC(C)=O)C(COC(C)=O)OC1n1ccc(NC(C)=O)nc1=O (configuration not stated)
inactive: [1] 8.65% | [2] 1.4% | [3] 5.9% | [4] 18.6% | [5] 0.15% | [6] 5.1%

CCCOC(=O)C1C(=O)CC(c2ccccc2)C1c1ccccc1 (configuration not stated)
inactive: [1] 1.95% | [2] -2.05% | [3] 1.3% | [4] -4.15% | [5] 1.25% | [6] -0.4%

CCOC=Nc1ccc(-n2cnc3c(Cl)ncnc32)cc1C
inactive: [1] 1.1% | [2] -4.45% | [3] -16.6% | [4] -6.2% | [5] -1% | [6] -17.2%

Cc1cccc2c1/C(=C1/c3ccccc3C(=O)c3cccc(C)c31)c1ccccc1C2=O
inactive: [1] -4.85% | [2] -24.1% | [3] -3.45% | [4] 14.3% | [5] -1.2% | [6] -6.15%

CCOC(=O)CON=c1c2ccccc2ccc2ccccc12
inactive: [1] 4.05% | [2] -5.85% | [3] -22.5% | [4] 3.4% | [5] -10.2% | [6] -2.45%

C=C1CC(CCCC2CC(=C)C(=O)O2)OC1=O (configuration not stated)
inactive: [1] 5.8% | [2] 12.9% | [3] -4.1% | [4] -50.7% | [5] -11.2% | [6] 6.15%

CCCCCC[N+]1([O-])CC[N+]([O-])(CCCCCC)CC1 (configuration not stated)
inactive: [1] -6.6% | [2] -7.9% | [3] -1.55% | [4] -43.4% | [5] 0.35% | [6] 7.35%

CN=Nc1c(O)[nH]c2ccc(C)cc12
inactive: [1] -5.25% | [2] 0.2% | [3] -8.3% | [4] -43.1% | [5] -8.15% | [6] 2.05%

O=c1[nH][nH]c(=O)c2c([N+](=O)[O-])cccc12
inactive: [1] -17.6% | [2] -8.6% | [3] -3.8% | [4] -37.5% | [5] 0.35% | [6] -0.35%

Cn1cnc2[nH]c(=O)[nH]c(=O)c21
inactive: [1] 3.9% | [2] 12.9% | [3] -8.95% | [4] 1.95% | [5] 8.85% | [6] -0.75%

CC(C)NC(=O)OCc1c(COC(=O)NC(C)C)c(-c2ccc(F)cc2F)n2c1CCC2
inactive: [1] 12% | [2] 4% | [3] 10% | [4] 8.6% | [5] -13.6% | [6] -12.7%

COc1cc(C(=O)N(C)C)cc(OC)c1OC
inactive: [1] -1.25% | [2] 2.65% | [3] -6.6% | [4] 2.25% | [5] -4% | [6] 5.5%

N#CCN1CCc2ccccc2C1
inactive: [1] -8.45% | [2] -7.15% | [3] -6.65% | [4] -33.9% | [5] -11.7% | [6] -6%

O=[N+]([O-])c1ccc(N2N=NC(c3ccccc3)C2(c2ccccc2)N2CCOCC2)cc1 (configuration not stated)
inactive: [1] 29.6% | [2] -0.9% | [3] 28.4% | [4] 16.7% | [5] 0.95% | [6] 14.6%

N#C/C(=C1/c2cc([N+](=O)[O-])ccc2-c2c1cc([N+](=O)[O-])cc2[N+](=O)[O-])N1CCCCC1
inactive: [1] -25.4% | [2] -5.3% | [3] 2.5% | [4] -17.8% | [5] -22.8% | [6] -13.7%

CC(C)(C)OC(=O)/N=C/c1c(O)c2ccccc2oc1=O
inactive: [1] -36.5% | [2] -20.5% | [3] -21.8% | [4] 9.75% | [5] -17.4% | [6] -26%

CC(C)(Br)C(Br)CCC(C)(Br)C(Br)CO (configuration not stated)
inactive: [1] 10.9% | [2] -0.7% | [3] -3.8% | [4] -12.1% | [5] 0.55% | [6] -1.3%

ONC(CC(O)(NO)NO)c1ccccc1 (configuration not stated)
inactive: [1] -32.7% | [2] -32% | [3] -20.6% | [4] 12.6% | [5] -28.1% | [6] -25.9%

CSC(N)=Nc1cccc2ccccc12
inactive: [1] -44.2% | [2] -59% | [3] -40.5% | [4] -10.9% | [5] -34.2% | [6] -41%

Nc1nc2c(ncn2-c2ccc(Br)cc2)c(=O)[nH]1
inactive: [1] 15.2% | [2] -1.6% | [3] 20.9% | [4] 32.1% | [5] -4.8% | [6] 59.8%

N#CCN1CCCCCC1
inactive: [1] -14.8% | [2] -20.5% | [3] -16.6% | [4] 4.2% | [5] -13.6% | [6] 9.8%

COc1ccc(C=NCC(OC)OC)cc1OCc1ccccc1
inactive: [1] -14.9% | [2] 7.15% | [3] 14% | [4] -16.4% | [5] -3.05% | [6] 12.4%

Cc1ccc(S(=O)(=O)N/N=C(\c2nc3ccc(Cl)cc3[nH]c2=O)C(O)c2cccc([N+](=O)[O-])c2)cc1 (configuration not stated)
inactive: [1] -1.5% | [2] -24% | [3] -9.35% | [4] 11.7% | [5] -22.6% | [6] -0.5%

Cc1cc(=O)[nH]c(N/N=C/C=C/c2ccccc2)n1
inactive: [1] -35.4% | [2] -25.7% | [3] -17.1% | [4] -15.8% | [5] -15.8% | [6] -25.9%

Cc1nnc2sc(N/N=C/c3ccccc3)nn12
inactive: [1] -35.5% | [2] -29.9% | [3] -69.2% | [4] -13.8% | [5] -10.1% | [6] -71.3%

CC(=O)Nc1cccc(Br)c1
inactive: [1] -18.1% | [2] -23.6% | [3] -18.1% | [4] -12.8% | [5] -25.5% | [6] -19.1%

CSc1nc2c([nH]1)c(=O)n(C)c(=S)n2C
inactive: [1] 4.95% | [2] 6.05% | [3] -0.85% | [4] 12.1% | [5] 0.4% | [6] -4.25%

From PubChem BioAssay (NCI)
